± gives the standard deviation of the averaged measurements. Targets with the largest changes are over-represented here; the source holds about 6,500 in all.

Compound in the experiment: Nc1ncnc2c1ncn2[C@@H]1O[C@H](COP(=O)(O)OP(=O)(O)OP(=O)(O)O)[C@@H](O)[C@H]1O [adenosine triphosphate]
Nature of the experiment: NP40-soluble protein abundance relative to vehicle (solubility fold change) (ratio); higher = more soluble protein in presence of ATP. A digest of the protocol: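 Each value is a fold change relative to the detergent-processed vehicle, calculated per replicate from vsn-normalised intensities. Jurkat crude lysate received eight concentrations (0.1 to 10 mM) for 10 min at room temperature and 3 min at 37 °C, then was solubilised in 0.8% NP40 with benzonase (60 min, 4 °C). The ultracentrifuged supernatant was TMT-labelled and run by LC-MS/MS in three independent experiments.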

UniProt Q9Y303, sequence (Q9Y303 whole entry): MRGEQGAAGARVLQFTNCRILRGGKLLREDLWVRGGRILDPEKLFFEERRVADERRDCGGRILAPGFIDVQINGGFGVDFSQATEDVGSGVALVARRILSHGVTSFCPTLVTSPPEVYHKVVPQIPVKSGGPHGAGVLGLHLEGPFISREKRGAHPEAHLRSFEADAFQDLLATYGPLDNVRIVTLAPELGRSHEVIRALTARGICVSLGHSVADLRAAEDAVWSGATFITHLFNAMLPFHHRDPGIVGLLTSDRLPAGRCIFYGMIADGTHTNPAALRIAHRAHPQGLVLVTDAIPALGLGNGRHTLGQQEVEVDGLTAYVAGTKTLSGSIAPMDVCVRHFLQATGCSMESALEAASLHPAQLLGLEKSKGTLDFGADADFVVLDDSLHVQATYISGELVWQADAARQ
UniProt Q9Y3Q3, sequence (Q9Y3Q3 whole entry): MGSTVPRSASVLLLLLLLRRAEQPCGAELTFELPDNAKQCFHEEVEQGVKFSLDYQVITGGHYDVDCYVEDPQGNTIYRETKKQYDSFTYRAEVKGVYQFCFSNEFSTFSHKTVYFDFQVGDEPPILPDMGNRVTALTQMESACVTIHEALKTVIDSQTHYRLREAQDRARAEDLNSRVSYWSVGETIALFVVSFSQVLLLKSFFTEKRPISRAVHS
UniProt Q9UKU7, sequence (Q9UKU7 whole entry): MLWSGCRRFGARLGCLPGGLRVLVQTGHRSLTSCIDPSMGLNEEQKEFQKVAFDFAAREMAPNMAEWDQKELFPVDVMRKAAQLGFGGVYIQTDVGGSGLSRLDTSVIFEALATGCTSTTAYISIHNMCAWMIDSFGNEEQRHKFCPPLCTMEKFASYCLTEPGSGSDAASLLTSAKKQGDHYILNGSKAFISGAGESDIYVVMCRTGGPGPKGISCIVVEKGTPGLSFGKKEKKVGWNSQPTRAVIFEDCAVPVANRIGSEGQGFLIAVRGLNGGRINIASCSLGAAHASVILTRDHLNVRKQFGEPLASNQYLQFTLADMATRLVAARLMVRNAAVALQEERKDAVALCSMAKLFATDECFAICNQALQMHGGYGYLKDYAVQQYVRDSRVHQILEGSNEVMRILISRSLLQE
UniProt Q9Y6I9, sequence (Q9Y6I9 whole entry): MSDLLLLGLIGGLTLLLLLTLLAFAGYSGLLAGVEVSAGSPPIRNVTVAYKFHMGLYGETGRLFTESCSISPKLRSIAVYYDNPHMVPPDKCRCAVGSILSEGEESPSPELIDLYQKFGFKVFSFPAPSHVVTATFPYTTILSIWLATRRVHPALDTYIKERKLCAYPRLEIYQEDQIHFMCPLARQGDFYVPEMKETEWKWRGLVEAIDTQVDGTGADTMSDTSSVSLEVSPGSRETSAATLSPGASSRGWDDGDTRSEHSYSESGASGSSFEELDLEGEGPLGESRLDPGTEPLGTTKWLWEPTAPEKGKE
UniProt Q9Y2X3, sequence (Q9Y2X3 whole entry): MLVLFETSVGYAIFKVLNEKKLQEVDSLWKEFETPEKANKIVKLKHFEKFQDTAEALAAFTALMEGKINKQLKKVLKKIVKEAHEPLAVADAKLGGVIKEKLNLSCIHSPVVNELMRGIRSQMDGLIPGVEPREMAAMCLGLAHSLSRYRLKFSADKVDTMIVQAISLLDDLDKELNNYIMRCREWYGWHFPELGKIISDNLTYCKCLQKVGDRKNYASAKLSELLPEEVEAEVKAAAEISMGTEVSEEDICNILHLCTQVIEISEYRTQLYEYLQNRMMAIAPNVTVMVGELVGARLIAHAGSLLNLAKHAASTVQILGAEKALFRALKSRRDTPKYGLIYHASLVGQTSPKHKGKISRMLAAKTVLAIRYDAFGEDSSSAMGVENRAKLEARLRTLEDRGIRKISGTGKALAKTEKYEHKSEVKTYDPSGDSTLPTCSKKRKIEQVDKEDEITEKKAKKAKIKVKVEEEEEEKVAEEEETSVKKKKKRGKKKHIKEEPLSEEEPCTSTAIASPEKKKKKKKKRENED
UniProt Q9Y5P4, sequence (Q9Y5P4 whole entry): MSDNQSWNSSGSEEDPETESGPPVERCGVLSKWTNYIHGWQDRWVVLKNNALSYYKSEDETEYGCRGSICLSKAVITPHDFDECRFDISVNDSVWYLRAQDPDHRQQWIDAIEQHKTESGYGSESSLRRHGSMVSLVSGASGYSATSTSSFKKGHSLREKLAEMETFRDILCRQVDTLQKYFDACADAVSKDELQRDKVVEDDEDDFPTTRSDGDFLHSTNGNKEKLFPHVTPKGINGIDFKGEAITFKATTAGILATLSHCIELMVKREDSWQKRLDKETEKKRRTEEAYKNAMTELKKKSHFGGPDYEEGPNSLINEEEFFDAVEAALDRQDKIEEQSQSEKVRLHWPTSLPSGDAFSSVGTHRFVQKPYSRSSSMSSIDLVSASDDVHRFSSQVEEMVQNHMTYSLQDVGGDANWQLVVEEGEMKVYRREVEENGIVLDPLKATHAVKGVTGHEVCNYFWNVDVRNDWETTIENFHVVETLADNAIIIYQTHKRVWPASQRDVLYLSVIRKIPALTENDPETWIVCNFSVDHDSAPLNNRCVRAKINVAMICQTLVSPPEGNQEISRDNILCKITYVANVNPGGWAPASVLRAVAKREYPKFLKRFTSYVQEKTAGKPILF
UniProt Q9Y639, sequence (Q9Y639 whole entry): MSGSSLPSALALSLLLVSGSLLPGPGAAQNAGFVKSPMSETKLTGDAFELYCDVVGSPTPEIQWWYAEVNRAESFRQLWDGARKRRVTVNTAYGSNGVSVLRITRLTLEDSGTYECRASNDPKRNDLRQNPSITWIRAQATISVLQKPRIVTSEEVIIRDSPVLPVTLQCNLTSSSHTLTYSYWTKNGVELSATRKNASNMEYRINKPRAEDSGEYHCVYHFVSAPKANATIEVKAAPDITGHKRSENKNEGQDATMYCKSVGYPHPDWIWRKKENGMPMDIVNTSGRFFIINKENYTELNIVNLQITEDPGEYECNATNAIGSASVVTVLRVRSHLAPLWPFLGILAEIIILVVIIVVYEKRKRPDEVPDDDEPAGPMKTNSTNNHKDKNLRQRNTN
UniProt Q9UNF0, sequence (Q9UNF0 whole entry): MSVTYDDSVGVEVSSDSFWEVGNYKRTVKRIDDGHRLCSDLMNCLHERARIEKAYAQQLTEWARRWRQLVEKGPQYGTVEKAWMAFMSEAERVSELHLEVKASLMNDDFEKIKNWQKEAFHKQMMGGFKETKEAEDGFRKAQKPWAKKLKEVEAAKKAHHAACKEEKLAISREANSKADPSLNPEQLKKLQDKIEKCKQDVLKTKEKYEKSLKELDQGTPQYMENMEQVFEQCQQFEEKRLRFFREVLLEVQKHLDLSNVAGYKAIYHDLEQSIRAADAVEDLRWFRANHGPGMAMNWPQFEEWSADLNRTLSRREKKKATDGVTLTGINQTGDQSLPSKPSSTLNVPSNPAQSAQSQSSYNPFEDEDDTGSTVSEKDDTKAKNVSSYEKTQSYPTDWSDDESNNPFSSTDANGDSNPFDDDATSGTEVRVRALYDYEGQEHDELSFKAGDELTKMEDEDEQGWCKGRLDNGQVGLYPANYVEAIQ
UniProt Q9UKI8, sequence (Q9UKI8 whole entry): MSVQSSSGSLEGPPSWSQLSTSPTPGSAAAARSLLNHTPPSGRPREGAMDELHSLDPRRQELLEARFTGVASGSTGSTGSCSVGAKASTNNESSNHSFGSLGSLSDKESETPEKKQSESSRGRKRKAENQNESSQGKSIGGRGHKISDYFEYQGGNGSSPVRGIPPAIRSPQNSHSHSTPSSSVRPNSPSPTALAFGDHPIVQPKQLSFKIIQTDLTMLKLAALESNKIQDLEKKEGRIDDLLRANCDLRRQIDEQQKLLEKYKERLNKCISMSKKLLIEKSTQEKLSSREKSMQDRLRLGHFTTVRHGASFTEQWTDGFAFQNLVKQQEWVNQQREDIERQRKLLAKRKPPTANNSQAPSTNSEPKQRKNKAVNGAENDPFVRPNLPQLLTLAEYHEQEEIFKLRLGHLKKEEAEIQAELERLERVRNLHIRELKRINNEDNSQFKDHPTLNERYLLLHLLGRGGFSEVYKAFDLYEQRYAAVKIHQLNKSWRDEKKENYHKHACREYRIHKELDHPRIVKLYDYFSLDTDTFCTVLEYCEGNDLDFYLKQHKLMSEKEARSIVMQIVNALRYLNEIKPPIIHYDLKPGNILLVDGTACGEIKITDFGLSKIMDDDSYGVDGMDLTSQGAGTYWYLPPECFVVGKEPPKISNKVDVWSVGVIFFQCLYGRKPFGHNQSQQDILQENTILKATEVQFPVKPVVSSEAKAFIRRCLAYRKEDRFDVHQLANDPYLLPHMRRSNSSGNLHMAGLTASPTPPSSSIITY
UniProt Q9Y224, sequence (Q9Y224 whole entry): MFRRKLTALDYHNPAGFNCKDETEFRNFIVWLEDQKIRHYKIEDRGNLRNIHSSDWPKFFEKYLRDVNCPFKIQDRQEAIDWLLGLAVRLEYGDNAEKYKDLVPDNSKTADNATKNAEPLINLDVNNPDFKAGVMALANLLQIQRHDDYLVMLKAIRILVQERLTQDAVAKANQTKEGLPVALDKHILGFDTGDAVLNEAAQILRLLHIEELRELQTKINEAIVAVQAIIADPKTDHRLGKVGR
UniProt Q9UIV1, sequence (Q9UIV1 whole entry): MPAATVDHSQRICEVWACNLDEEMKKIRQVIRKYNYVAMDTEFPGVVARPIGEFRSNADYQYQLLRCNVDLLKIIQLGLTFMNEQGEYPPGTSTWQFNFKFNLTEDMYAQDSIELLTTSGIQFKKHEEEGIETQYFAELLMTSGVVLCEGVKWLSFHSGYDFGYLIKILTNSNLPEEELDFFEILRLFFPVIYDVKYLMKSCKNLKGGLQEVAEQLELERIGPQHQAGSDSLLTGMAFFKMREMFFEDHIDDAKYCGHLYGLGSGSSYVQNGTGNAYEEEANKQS

With ACAD8 (UniProt Q9UKU7), the NP40-soluble protein abundance reads like this: (concentration: 1mM) 1.01 ± 0.049; (concentration: 2mM) 1 ± 0.064; (concentration: 4mM) 0.988 ± 0.033; (concentration: 6mM) 0.961 ± 0.058; (concentration: 8mM) 0.983 ± 0.029; (concentration: 10mM) 0.99 ± 0.038.
In the case of CNOT7 (UniProt Q9UIV1), the NP40-soluble protein abundance was 1.23 ± 0.044 (concentration: 1mM); 1.22 ± 0.06 (concentration: 2mM); 1.29 ± 0.038 (concentration: 4mM); 1.25 ± 0.037 (concentration: 6mM); 1.3 ± 0.061 (concentration: 8mM); 1.26 ± 0.076 (concentration: 10mM).
Turning to TRPV2 (UniProt Q9Y5S1), the NP40-soluble protein abundance (concentration: 1mM) is 1.02 ± 0.076; the NP40-soluble protein abundance (concentration: 2mM) was 1.02 ± 0.073; the NP40-soluble protein abundance (concentration: 4mM) was determined as 0.999 ± 0.03; the NP40-soluble protein abundance (concentration: 6mM) turned out to be 0.955 ± 0.0051; the NP40-soluble protein abundance (concentration: 8mM) was 0.965 ± 0.048; the NP40-soluble protein abundance (concentration: 10mM) was 0.976 ± 0.023.
Take PPME1 (UniProt Q9Y570): the NP40-soluble protein abundance reads like this: (concentration: 1mM) 0.951 ± 0.039; (concentration: 2mM) 0.972 ± 0.056; (concentration: 4mM) 0.956 ± 0.037; (concentration: 6mM) 0.933 ± 0.085; (concentration: 8mM) 0.941 ± 0.023; (concentration: 10mM) 0.953 ± 0.058.
As for UniProt Q9Y5T5-2, the NP40-soluble protein abundance worked out at 1.08 ± 0.067 (concentration: 1mM); 1.11 ± 0.032 (concentration: 2mM); 1.19 ± 0.014 (concentration: 4mM); 1.33 ± 0.045 (concentration: 6mM); 1.351 ± 0.012 (concentration: 8mM); 1.41 ± 0.028 (concentration: 10mM).
On to UniProt Q9Y224, for which the NP40-soluble protein abundance runs as follows: (concentration: 1mM) 0.958 ± 0.053; (concentration: 2mM) 0.872 ± 0.031; (concentration: 4mM) 0.903 ± 0.092; (concentration: 6mM) 0.918 ± 0.12; (concentration: 8mM) 0.995 ± 0.011; (concentration: 10mM) 0.782 ± 0.18.
Consider UniProt Q9UNF0|Q9UNF0-2, for which the NP40-soluble protein abundance was 0.963 ± 0.04 (concentration: 1mM); 0.952 ± 0.024 (concentration: 2mM); 0.927 ± 0.011 (concentration: 4mM); 0.954 ± 0.023 (concentration: 6mM); 0.895 ± 0.019 (concentration: 8mM); 0.9 ± 0.049 (concentration: 10mM).
Take UniProt Q9Y5P4|Q9Y5P4-2|Q9Y5P4-3: the NP40-soluble protein abundance (concentration: 1mM) worked out at 0.9555 ± 0.0053; the NP40-soluble protein abundance (concentration: 2mM) was 0.974 ± 0.025; the NP40-soluble protein abundance (concentration: 4mM) stood at 0.948 ± 0.011; the NP40-soluble protein abundance (concentration: 6mM) turned out to be 0.949 ± 0.024; the NP40-soluble protein abundance (concentration: 8mM) worked out at 0.93 ± 0.011; the NP40-soluble protein abundance (concentration: 10mM) came to 0.954 ± 0.026.
For UniProt Q9Y303|Q9Y303-2|Q9Y303-3, the NP40-soluble protein abundance came out at 0.995 ± 0.056 (concentration: 1mM); 1.03 ± 0.069 (concentration: 2mM); 1.03 ± 0.083 (concentration: 4mM); 0.973 ± 0.12 (concentration: 6mM); 1.02 ± 0.086 (concentration: 8mM); 0.995 ± 0.063 (concentration: 10mM).
“UniProt Q9Y639|Q9Y639-1|Q9Y639-3|Q9Y639-5”: the NP40-soluble protein abundance is 0.919 ± 0.11 (concentration: 1mM); 0.888 ± 0.06 (concentration: 2mM); 0.938 ± 0.1 (concentration: 4mM); 0.926 ± 0.084 (concentration: 6mM); 0.896 ± 0.061 (concentration: 8mM); 0.851 ± 0.11 (concentration: 10mM).
For the target UniProt Q9UKI8|Q9UKI8-5, the NP40-soluble protein abundance came out at 0.986 ± 0.039 (concentration: 1mM); 0.998 ± 0.025 (concentration: 2mM); 1 ± 0.059 (concentration: 4mM); 0.993 ± 0.041 (concentration: 6mM); 0.953 ± 0.021 (concentration: 8mM); 0.977 ± 0.054 (concentration: 10mM).
Take TMED3 (UniProt Q9Y3Q3): the NP40-soluble protein abundance stood at 1.08 ± 0.12 (concentration: 1mM); 1.07 ± 0.12 (concentration: 2mM); 1.06 ± 0.086 (concentration: 4mM); 1.04 ± 0.13 (concentration: 6mM); 1.06 ± 0.057 (concentration: 8mM); 1.04 ± 0.088 (concentration: 10mM).
For the target NOP58 (UniProt Q9Y2X3), the NP40-soluble protein abundance (concentration: 1mM) is 1.08 ± 0.062; the NP40-soluble protein abundance (concentration: 2mM) turned out to be 1.1 ± 0.054; the NP40-soluble protein abundance (concentration: 4mM) came to 1.2 ± 0.054; the NP40-soluble protein abundance (concentration: 6mM) was found to be 1.35 ± 0.079; the NP40-soluble protein abundance (concentration: 8mM) turned out to be 1.51 ± 0.042; the NP40-soluble protein abundance (concentration: 10mM) was 1.71 ± 0.13.
As for PARP4 (UniProt Q9UKK3), the NP40-soluble protein abundance is, setting by setting: (concentration: 1mM) 1.14 ± 0.017; (concentration: 2mM) 1.15 ± 0.12; (concentration: 4mM) 1.12 ± 0.083; (concentration: 6mM) 1.15 ± 0.14; (concentration: 8mM) 1.14 ± 0.042; (concentration: 10mM) 1.19 ± 0.085.
As to LNPEP (UniProt Q9UIQ6), the NP40-soluble protein abundance reads like this: (concentration: 1mM) 0.914 ± 0.015; (concentration: 2mM) 0.937 ± 0.021; (concentration: 4mM) 0.909 ± 0.022; (concentration: 6mM) 0.918 ± 0.035; (concentration: 8mM) 0.882 ± 0.045; (concentration: 10mM) 0.872 ± 0.038.
Turning to TEX264 (UniProt Q9Y6I9), the NP40-soluble protein abundance reads like this: (concentration: 1mM) 0.918 ± 0.028; (concentration: 2mM) 0.919 ± 0.024; (concentration: 4mM) 0.91 ± 0.041; (concentration: 6mM) 0.916 ± 0.061; (concentration: 8mM) 0.867 ± 0.058; (concentration: 10mM) 0.886 ± 0.029.
As for UniProt Q9UPN4-2|Q9UPN4-3|I3L2J8|Q9UPN4, the NP40-soluble protein abundance (concentration: 1mM) turned out to be 1.15 ± 0.14; the NP40-soluble protein abundance (concentration: 2mM) came to 1.18 ± 0.14; the NP40-soluble protein abundance (concentration: 4mM) was determined as 1.35 ± 0.12; the NP40-soluble protein abundance (concentration: 6mM) turned out to be 1.45 ± 0.21; the NP40-soluble protein abundance (concentration: 8mM) amounted to 1.47 ± 0.26; the NP40-soluble protein abundance (concentration: 10mM) stood at 1.7 ± 0.26.

Source of the values: the supplement of paper PMC6411743.
